Test results reported in PubChem BioAssay (Tox21).
A number with no mark means an inactive call. The call rests on the fitted dose curve; in most records, active means well fitted curve in the direction sought with a large enough effect in the repeat runs; inconclusive means weak or mixed curves; inactive means no such curve, though single readings can be large; an effect the other way counts as inactive or inconclusive. Records with an inconclusive call do not appear.

Assay: Caspase-3/7 induction in CHO-K1 cells by small molecules, qHTS cell viability counter screen (AID 1346979); further: nearly all actives have a fitted effect of over 35% in size
Conditions: CellTiter-Fluor fluorescence, 17 h; series mostly up to 92.4 µM; activity change, negative = cytotoxicity: at the top concentration
In short: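 In the same wells as the caspase read, viability of compound-treated wild-type CHO-K1 cells was assessed using CellTiter-Fluor, added after 16hr at 37C and measured by fluorescence following 1hr further incubation.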
On the % scale 0 is the no-effect control and ±100 the full control effect.

| Compound | activity change, negative = cytotoxicity |
| --- | --- |
| COc1ccc(S(=O)(=O)N2c3ccc(Cl)cc3[C@@](O)(c3ccccc3Cl)[C@H]2C(=O)N2CCC[C@@H]2C(N)=O)cc1OC | 1.97% [at 42.5 µM] |
| CCCCCCCC/C=C\CCCCCCCC(=O)OCCCC | 3.24% [at 19 µM] |
| COc1ccc(OC)c(Cl)c1 | 5.54% |
| N[C@@H](CCC(=O)N[C@@H](CS)C(=O)NCC(=O)O)C(=O)O | 5.61% [at 19 µM] |
| CCOC(=O)c1ccc(OC(=O)CCCCCN=C(N)N)cc1 | 0.706% [at 42.5 µM] |
| CC(C)CC(C)CC(C)CC(C)COC(=O)c1ccccc1C(=O)OCC(C)CC(C)CC(C)CC(C)C (centres undefined) | 13.3% |
| CC(=C(CCOC(=O)C(C)C)SSC(CCOC(=O)C(C)C)=C(C)N(C=O)Cc1cnc(C)nc1N)N(C=O)Cc1cnc(C)nc1N | -3.81% [at 42.5 µM] |
| COC(=O)C1CC(=O)C(C(=O)OC)CC1=O (centres undefined) | 8.06% [at 8.39 µM] |
| Nc1cccc(O)c1 | -0.258% |
| CC(C)CCCC(C)(C)O | 0.709% |
| O=C(NCC(O)CO)c1c(I)c(C(=O)NCC(O)CO)c(I)c(N(CCO)C(=O)CO)c1I (centres undefined) | 5.67% [at 42.5 µM] |
| CCC(C)NC(N)=O (centres undefined) | 1.15% |
| C[C@H](CCC(=O)O)[C@H]1CC[C@H]2[C@@H]3C(=O)C[C@@H]4CC(=O)CC[C@]4(C)[C@H]3CC(=O)[C@]12C | 0.134% [at 42.5 µM] |
| CC(C)OC(=O)CCCCC(=O)OC(C)C | 9.01% |
| CCCOC(=O)C(C)O (centres undefined) | 5.34% |
| O=S(=O)(O)CCN1CCN(CCO)CC1 | 1.11% |
| CCCCOC(=O)c1ccccc1 | 8.28% |
| O=C(OCc1ccccc1)C(=O)OCc1ccccc1 | 0.44% |
| COC(=O)CCc1ccc(OCC(O)CNC(C)C)cc1 (centres undefined) | -8.09% [at 42.5 µM] |

| Compound | activity change, negative = cytotoxicity |
| --- | --- |
| CCOCCOCCOCC | 0.844% |
| CO[C@@H]1[C@@H](OC(N)=O)[C@@H](O)[C@H](Oc2ccc3c(O)c(NC(=O)c4ccc(O)c(CC=C(C)C)c4)c(=O)oc3c2C)OC1(C)C | 1.76% [at 42.5 µM] |
| C=Cc1ccccn1 | 0.712% |
| CCCC/C=C/C=C\C=O | -7.87% |
| CCCN1C[C@H](CSC)C[C@@H]2c3cccc4[nH]cc(c34)C[C@H]21 | -14% [at 42.5 µM] |
| c1ccc2c(c1)ccc1c3ccccc3ccc21 | 8.47% [at 42.5 µM] |
| CCO[Si](CCCS)(OCC)OCC | 10.1% |
| COC(=O)CCCCCCCC(=O)OC | -1.51% |
| O=C(O)c1cc(Cl)cc([N+](=O)[O-])c1Cl | 1.73% |
| O=C1CCCC(=O)O1 | 5.86% |
| CC1=C(C(=O)O)N2C(=O)[C@@H](NC(=O)[C@H](N)c3ccc(O)cc3)[C@H]2SC1 | -2.89% [at 42.5 µM] |
| CC(CC=O)CCCC(C)(C)O (centres undefined) | 0.575% |
| O=C1O[C@@H]2[C@@H](O)[C@H](O)O[C@@H]2[C@H]1O | 2.68% |
| COCCc1ccc(OCC2CO2)cc1 (centres undefined) | 6.99% [at 42.5 µM] |
| Cc1ccc2ccc(Cl)cc2n1 | 8.3% [at 42.5 µM] |
| c1ccc2nccnc2c1 | -0.527% |
| COc1cc(C(=S)N2CCOCC2)cc(OC)c1OC | 1.84% [at 42.5 µM] |
| COCCOCCOCCOCCO | 8.44% |

Assay: Caspase-3/7 induction in CHO-K1 cells by small molecules, qHTS assay (AID 1346980); further: nearly all actives have a fitted effect of over 15% in size
Conditions: CHO-K1 caspase-3/7 induction, Caspase-Glo luminescence, 17 h; series mostly up to 92.4 µM; caspase-3/7 activation: at the top concentration
In short: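 Wild-type CHO-K1 cells exposed to compounds for 17hr at 37 C, 5% CO2. Caspase-3/7 activity then measured by Caspase-Glo 3/7 luminescence after 30min at room temperature.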

| Compound | caspase-3/7 activation |
| --- | --- |
| COc1ccc(S(=O)(=O)N2c3ccc(Cl)cc3[C@@](O)(c3ccccc3Cl)[C@H]2C(=O)N2CCC[C@@H]2C(N)=O)cc1OC | -0.122% [at 42.5 µM] |
| CCCCCCCC/C=C\CCCCCCCC(=O)OCCCC | -0.343% [at 19 µM] |
| COc1ccc(OC)c(Cl)c1 | 0.0399% |
| N[C@@H](CCC(=O)N[C@@H](CS)C(=O)NCC(=O)O)C(=O)O | -0.229% [at 19 µM] |
| CCOC(=O)c1ccc(OC(=O)CCCCCN=C(N)N)cc1 | -1.54% [at 42.5 µM] |
| CC(C)CC(C)CC(C)CC(C)COC(=O)c1ccccc1C(=O)OCC(C)CC(C)CC(C)CC(C)C (centres undefined) | 0.157% |
| CC(=C(CCOC(=O)C(C)C)SSC(CCOC(=O)C(C)C)=C(C)N(C=O)Cc1cnc(C)nc1N)N(C=O)Cc1cnc(C)nc1N | -1.36% [at 42.5 µM] |
| COC(=O)C1CC(=O)C(C(=O)OC)CC1=O (centres undefined) | 0.641% [at 8.39 µM] |
| Nc1cccc(O)c1 | 1.13% |
| CC(C)CCCC(C)(C)O | -0.645% |
| O=C(NCC(O)CO)c1c(I)c(C(=O)NCC(O)CO)c(I)c(N(CCO)C(=O)CO)c1I (centres undefined) | -0.097% [at 42.5 µM] |
| CCC(C)NC(N)=O (centres undefined) | 2.23% |
| C[C@H](CCC(=O)O)[C@H]1CC[C@H]2[C@@H]3C(=O)C[C@@H]4CC(=O)CC[C@]4(C)[C@H]3CC(=O)[C@]12C | 1.7% [at 42.5 µM] |
| CC(C)OC(=O)CCCCC(=O)OC(C)C | 1.16% |
| CCCOC(=O)C(C)O (centres undefined) | -0.142% |
| O=S(=O)(O)CCN1CCN(CCO)CC1 | -1.82% |
| CCCCOC(=O)c1ccccc1 | 0.274% |
| O=C(OCc1ccccc1)C(=O)OCc1ccccc1 | -1.45% |
| COC(=O)CCc1ccc(OCC(O)CNC(C)C)cc1 (centres undefined) | -1.03% [at 42.5 µM] |

| Compound | caspase-3/7 activation |
| --- | --- |
| CCOCCOCCOCC | 1.22% |
| CO[C@@H]1[C@@H](OC(N)=O)[C@@H](O)[C@H](Oc2ccc3c(O)c(NC(=O)c4ccc(O)c(CC=C(C)C)c4)c(=O)oc3c2C)OC1(C)C | 0.141% [at 42.5 µM] |
| C=Cc1ccccn1 | -0.23% |
| CCCC/C=C/C=C\C=O | 3.03% |
| CCCN1C[C@H](CSC)C[C@@H]2c3cccc4[nH]cc(c34)C[C@H]21 | 0.0905% [at 42.5 µM] |
| c1ccc2c(c1)ccc1c3ccccc3ccc21 | 0.173% [at 42.5 µM] |
| CCO[Si](CCCS)(OCC)OCC | -0.231% |
| COC(=O)CCCCCCCC(=O)OC | -0.947% |
| O=C(O)c1cc(Cl)cc([N+](=O)[O-])c1Cl | -0.487% |
| O=C1CCCC(=O)O1 | -0.728% |
| CC1=C(C(=O)O)N2C(=O)[C@@H](NC(=O)[C@H](N)c3ccc(O)cc3)[C@H]2SC1 | -0.0122% [at 42.5 µM] |
| CC(CC=O)CCCC(C)(C)O (centres undefined) | 0.733% |
| O=C1O[C@@H]2[C@@H](O)[C@H](O)O[C@@H]2[C@H]1O | 1.17% |
| COCCc1ccc(OCC2CO2)cc1 (centres undefined) | 0.0516% [at 42.5 µM] |
| Cc1ccc2ccc(Cl)cc2n1 | -0.349% [at 42.5 µM] |
| c1ccc2nccnc2c1 | -0.0331% |
| COc1cc(C(=S)N2CCOCC2)cc(OC)c1OC | -0.811% [at 42.5 µM] |
| COCCOCCOCCOCCO | 0.225% |
